For 39 sequences, binding signal and Kd results are on record in publication PMC5913336, “True equilibrium measurement of transcription factor-DNA binding affinities using automated polarization microscopy”.

Broadly, the Kd is the free concentration of one partner at which half of the binding sites on the other are occupied at equilibrium, for simple one-to-one binding. A low value points to a tighter complex.

This test concerns the target T1, Croc (Drosophila melanogaster, UniProt P32027 54-175).
T1 sequence: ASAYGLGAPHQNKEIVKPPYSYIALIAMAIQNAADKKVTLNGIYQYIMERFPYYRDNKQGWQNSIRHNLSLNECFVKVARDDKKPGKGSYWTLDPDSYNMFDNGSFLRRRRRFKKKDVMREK
The test is described as follows: FP; 20 mM Tris-acetate pH 7.0, 50 "nM" NaCl as printed (probably mM), 0.01% Tween 20, 0.1 mM DTT; conventional titration. The note with it: tags: N-GST (pGEX-6P-1, kept); dsDNA, one strand shown.
Consider ATAGATAAATATA, for which the binding signal is 9.22 Kd / Kd of best base at the position.
For TTAGATAAATATG, the binding signal is 17.4 Kd / Kd of best base at the position.
On the same count and under the same terms, to TAAGATAAATATA belongs 7.76 Kd / Kd of best base at the position.
The same measure, in the same setting: to TTAGATAATTATA belongs 197 Kd / Kd of best base at the position; to TTAGATAAAAATA, 380 Kd / Kd of best base at the position.
On the same count and under the same terms, to TTCGATAAATATA belongs 33 Kd / Kd of best base at the position.
As for TTAGATAAATTTA, the binding signal was 35.4 Kd / Kd of best base at the position.
Same read-out and setting: to TTAGATATATATA belongs 164 Kd / Kd of best base at the position.
For the sequence TTGGATAAATATA, the binding signal was 5.64 Kd / Kd of best base at the position.
For GTAGATAAATATA, the binding signal is 13.8 Kd / Kd of best base at the position.
For TTAGATTAATATA, the binding signal is 109 Kd / Kd of best base at the position.
Still for that read-out and setting: to TTAGATAAACATA belongs 1.86 Kd / Kd of best base at the position; to TTTGATAAATATA, 15.4 Kd / Kd of best base at the position; to TCAGATAAATATA, 51.8 Kd / Kd of best base at the position.
Still for that read-out and setting: the value for TTAGTTAAATATA was 43.2 Kd / Kd of best base at the position.
As for TTAGATAAATATC, the binding signal is 2.74 Kd / Kd of best base at the position.
On the same count and under the same terms, the value for TTAGATAAATGTA was 79 Kd / Kd of best base at the position.
TTAGATAAATAAA: the binding signal was 2.04 Kd / Kd of best base at the position.
Still for that read-out and setting: the value for TTAGATAGATATA was 1160 Kd / Kd of best base at the position; that for TTAGATACATATA was 93.4 Kd / Kd of best base at the position; that for TTAGATAAGTATA was 95 Kd / Kd of best base at the position.
On the same count and under the same terms, to TGAGATAAATATA belongs 76.4 Kd / Kd of best base at the position.
On the same count and under the same terms, to TTAGGTAAATATA belongs 3.08 Kd / Kd of best base at the position; to TTAGATAAATATT, 1.02 Kd / Kd of best base at the position.
Regarding TTAGAGAAATATA, the binding signal is 48.4 Kd / Kd of best base at the position.
The same measure, in the same setting: the value for TTACATAAATATA was 6.62 Kd / Kd of best base at the position; that for TTAAATAAATATA was 1.66 Kd / Kd of best base at the position.
Same read-out and setting: to TTAGATAAATACA belongs 1.16 Kd / Kd of best base at the position.
TTAGATAAATATA showed a Kd of roughly 0.3 nM.
In the case of TTAGATAACTATA, the binding signal is 387 Kd / Kd of best base at the position.
Still for that read-out and setting: to CTAGATAAATATA belongs 4.3 Kd / Kd of best base at the position; to TTAGATAAATCTA, 46 Kd / Kd of best base at the position.
The same measure, in the same setting: the value for TTAGCTAAATATA was 38.6 Kd / Kd of best base at the position; that for TTAGATAAATAGA was 5.76 Kd / Kd of best base at the position.
TTAGATAAAGATA: the binding signal is 119 Kd / Kd of best base at the position.
Same read-out and setting: the value for TTAGATGAATATA was 2300 Kd / Kd of best base at the position; that for TTATATAAATATA was 2.66 Kd / Kd of best base at the position.
Turning to TTAGACAAATATA, the binding signal was 16.3 Kd / Kd of best base at the position.
For the sequence TTAGAAAAATATA, the binding signal is 7.44 Kd / Kd of best base at the position.
